Data taken from PubChem BioAssay (Tox21).
Values joined by “and” are separate entries in the source; they are usually repeats but may differ in a detail not shown here. Equal values may be shown once. Inconclusive results are not listed. A call without a number means that no potency is given here. Some compounds were tested as several samples or in several runs, with calls that do not always agree. Active and inactive are the calls of the source. Unless noted, the call rests on the fitted dose curve; in most records, active means well fitted curve in the direction sought with a large enough effect in the repeat runs; inconclusive means weak or mixed curves; inactive means no such curve, though single readings can be large; an effect the other way counts as inactive or inconclusive.

How the values were obtained:
[1] = target: Thyrotropin receptor (Homo sapiens) (UniProt P16473); assay: qHTS assay to identify small molecule agonists of the thyroid stimulating hormone receptor (TSHR) signaling pathway (AID 1224843; calls by dose curve; further: nearly all actives have a fitted effect of over 45% in size; further: potency means the concentration at half of the fitted maximal effect)
Sequence of Thyrotropin receptor (Homo sapiens) (P16473 whole entry, looked up): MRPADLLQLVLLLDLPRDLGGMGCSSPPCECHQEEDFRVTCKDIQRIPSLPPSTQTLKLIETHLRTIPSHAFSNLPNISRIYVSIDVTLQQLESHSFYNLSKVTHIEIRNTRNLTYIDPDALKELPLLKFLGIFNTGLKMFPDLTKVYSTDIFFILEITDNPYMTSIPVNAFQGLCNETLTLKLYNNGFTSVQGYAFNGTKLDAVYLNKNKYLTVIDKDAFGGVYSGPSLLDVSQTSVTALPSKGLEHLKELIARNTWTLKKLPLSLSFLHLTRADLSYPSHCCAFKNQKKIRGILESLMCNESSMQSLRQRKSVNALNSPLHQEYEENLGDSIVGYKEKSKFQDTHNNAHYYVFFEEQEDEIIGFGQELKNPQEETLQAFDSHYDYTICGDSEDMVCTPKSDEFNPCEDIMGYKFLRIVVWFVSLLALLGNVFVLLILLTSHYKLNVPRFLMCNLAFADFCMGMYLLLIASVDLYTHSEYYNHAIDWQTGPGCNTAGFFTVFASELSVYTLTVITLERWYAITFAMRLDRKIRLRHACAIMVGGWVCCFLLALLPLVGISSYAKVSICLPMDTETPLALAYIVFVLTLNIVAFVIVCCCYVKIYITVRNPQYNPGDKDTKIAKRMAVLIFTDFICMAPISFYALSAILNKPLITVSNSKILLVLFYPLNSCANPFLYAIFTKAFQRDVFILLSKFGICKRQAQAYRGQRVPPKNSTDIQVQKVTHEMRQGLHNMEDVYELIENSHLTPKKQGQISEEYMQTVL
Summary of the method: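 TSHR-expressing HEK293 cells (800 per well) were exposed to compounds for 30 min at room temperature. cAMP was then detected by HTRF competition with cAMP-d2 and anti-cAMP cryptate, read after 1 h at room temperature. Fifteen concentrations, triplicate.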

[2] = qHTS assay to identify small molecule agonists of the hypoxia (HIF-1) signaling pathway - cell viability counter screen (AID 1224844; calls by dose curve; further: nearly all actives have a fitted effect of over 50% in size; further: potency means the concentration at half of the fitted maximal effect)
Summary of the method: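 Tox21 10K compounds were added to HRE-bla ME-180 cells (0.5% dialyzed FBS) and incubated 17 hrs at 37C; ATP-based CellTiter-Glo luminescence then reported cell viability in the same wells.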

[3] = qHTS assay to identify small molecule agonists of H2AX (AID 1224845; active means well fitted activation curve with a large enough effect in the signal ratio in the repeat runs, not every such curve was filed as active; the % refers to the signal ratio)
Summary of the method: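 Wild-type CHO-K1 cells plated overnight, then exposed 3 hr at 37C to compounds at 15 concentrations (0.76% DMSO). Lysed, then HTRF anti-pH2AX(S139)-cryptate/anti-H2AX-d2 detection after 24 hr at room temperature; emissions 665 and 620 nm.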

[4] = qHTS assay to identify small molecule agonists of H2AX - cell viability counter screen (AID 1224847; calls by dose curve; further: nearly all actives have a fitted effect of over 30% in size; further: potency means the concentration at half of the fitted maximal effect)
Summary of the method: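 For this counter screen, overnight-attached CHO-K1 cells received test compounds (15 concentrations, 0.76% DMSO final); 3 hr later at 37C, CellTiter-Glo reagent was added and luminescence recorded after 30 min at room temperature.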

[5] = qHTS assay to identify small molecule antagonists of the estrogen related receptor (ERR) signaling pathway from Tox21 library (AID 1224848); further: nearly all actives have a fitted effect of over 50% in size; further: potency means the concentration at half of the fitted maximal effect
Summary of the method: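 Cells: ERR line, 2,000/well; 6 h preincubation 37 C/5% CO2. Cpd in DMSO via pin tool; 18 h, 37 C. ONE-Glo, 30 min RT, luminescence.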

[6] = qHTS assay to identify small molecule agonists of the estrogen related receptor (ERR) signaling pathway from Tox21 library (AID 1224849; calls by dose curve; further: nearly all actives have a fitted effect of over 15% in size); conditions: ERR reporter cell line, ONE-Glo luciferase, 18 h
Summary of the method: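 Agonist signal is luciferase luminescence from an ERR reporter cell line treated 18 h at 37 C with DMSO-dissolved compounds, read 30 min after ONE-Glo addition at room temperature.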

[7] = qHTS RealTime-Glo MT Cell Viability Assay in HepG2 cells - 24 hour (AID 1224867); further: nearly all actives have a fitted effect of over 50% in size; further: potency means the concentration at half of the fitted maximal effect
Summary of the method: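 Cell number in HepG2 cultures estimated from NanoLuc luminescence generated by metabolic reduction of a prosubstrate by living cells. The homogeneous, nonlytic format allowed repeated reads at 0, 8, 16, 24, 32 and 40 h of compound exposure.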

[8] = qHTS RealTime-Glo MT Cell Viability Assay in HEK293 cells - 32 hour (AID 1224868); further: nearly all actives have a fitted effect of over 50% in size; further: potency means the concentration at half of the fitted maximal effect
Summary of the method: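 Homogeneous bioluminescent viability format in HEK293 cells (600 cells/well). Following 5 h at 37 C/5% CO2, 23 nL compound was pintooled; the signal was measured repeatedly during 40 h incubation.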

[9] = A CellTox Green Cytotoxicity Assay to monitor cytotoxicity in HEK293 cells - 0 hour (AID 1224869); further: nearly all actives have a fitted effect of over 50% in size
Summary of the method: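 Cytotoxicity was tracked continuously in HEK293 cells by a DNA-binding dye excluded from viable cells. Compounds were transferred in DMSO 5 h after seeding; fluorescence was recorded at intervals up to 40 h.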

[10] = qHTS assay to identify small molecule agonists of the hypoxia (HIF-1) signaling pathway (AID 1224846; active means well fitted activation curve with a large enough effect in the signal ratio in the repeat runs, not every such curve was filed as active; the % refers to the signal ratio)
Summary of the method: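 Steps: seed ME-180 HRE-bla cells (2,000/well, 0.5% dialyzed FBS); incubate 5 hrs at 37C; pin-transfer compounds or DMSO; incubate 17 hrs; add LiveBLAzer B/G substrate CCF4-AM; measure reporter activation by FRET.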

Structure (SMILES)	Potency [1]	Potency [2]	Potency [3]	Potency [4]	Potency [5]	activity change, positive = activation ([6]; at 92.4 µM (top of the series))	Potency [7]	Potency [8]	Potency [9]	activity change, positive = activation ([6]; at 42.5 µM (top of the series))	outcome [10]
CC(C)(N=C=O)c1cccc(C(C)(C)N=C=O)c1	inactive	inactive	inactive	inactive	54 µM (active) and inactive	-40.3% (inactive) and 2.13% (inactive)	inactive	inactive	inactive		
O=C(O)c1cc(-c2ccccc2)nc2ccccc12	inactive	inactive	inactive	inactive	inactive		inactive	inactive	inactive		
O=C1N=C(O)CN1/N=C/c1ccc(-c2ccc([N+](=O)[O-])cc2)o1	inactive	inactive	inactive	inactive			inactive	inactive	inactive		
Clc1ccc(Cl)c(Cl)c1Cl	inactive	inactive	inactive	inactive			inactive	inactive	inactive		
COC(=O)c1ccccc1O	inactive	inactive	inactive	inactive	inactive	19.3% (active) and 7.16% (inactive)	inactive	inactive	inactive		
COCC(C)O (configuration not stated)	inactive	inactive	inactive	inactive	inactive		inactive	inactive	inactive		
Cc1cc(=O)[nH]c(C(C)C)n1	inactive	inactive	inactive	inactive	inactive		inactive	inactive	inactive		
CC1=C(CC(=O)O)c2cc(F)ccc2/C1=C\c1ccc(S(C)=O)cc1 (configuration not stated)	inactive	inactive	inactive	inactive			inactive	inactive	inactive		
C=CC(=O)OCCCCCCCC(C)C	inactive	inactive	inactive	inactive			inactive	inactive	inactive		
CC1CC(OC(=O)c2ccccc2O)CC(C)(C)C1 (configuration not stated)	inactive	48.5 µM (active) and inactive	inactive	inactive			inactive	inactive	inactive		
CC1Cc2ccccc2N1NC(=O)c1ccc(Cl)c(S(N)(=O)=O)c1 (configuration not stated)	inactive	inactive	inactive	inactive	inactive		inactive	inactive	inactive		
CCCCCCC(C)(C)S	inactive	inactive	inactive	inactive			inactive	inactive	inactive		
CCCCCCCCCCC=CC1CC(=O)OC1=O (configuration not stated)	inactive	inactive	inactive	inactive			inactive	inactive	inactive		
ClC1=C(Cl)C(Cl)(Cl)C(Cl)=C1Cl	inactive	11 µM (active) and 6.17 µM (active)	inactive	inactive	inactive	5.38% (inactive) and 4.2% (inactive)	inactive	39.1 µM (active)	inactive		
CNC[C@H](O)[C@@H](O)[C@H](O)[C@H](O)CO	inactive	inactive	inactive	inactive			inactive	inactive	inactive		
COCC(=O)O	inactive	inactive	inactive	inactive			inactive	inactive	inactive		
O=S(=O)(O)CCS	inactive	inactive	inactive	inactive	inactive		inactive	inactive	inactive		
CCc1ccccc1O	inactive	inactive	inactive	inactive			inactive	inactive	inactive		
C=C1C2CCC(C2)C1(C)C (configuration not stated)	inactive	inactive	inactive	inactive	inactive		inactive	inactive	inactive		
C[C@@H](O)[C@H]1C(=O)N2C(C(=O)O)=C(S[C@@H]3CN[C@H](C(=O)N(C)C)C3)[C@H](C)[C@H]12	inactive	inactive	inactive	inactive	inactive		inactive	inactive	inactive	6.5% (inactive) and 3.13% (inactive)	

Structure (SMILES)	Potency [1]	Potency [2]	Potency [3]	Potency [4]	Potency [5]	activity change, positive = activation ([6]; at 92.4 µM (top of the series))	Potency [7]	Potency [8]	Potency [9]	activity change, positive = activation ([6]; at 42.5 µM (top of the series))	outcome [10]
CCCCC/C=C\C/C=C\CCCCCCCC(=O)OC	inactive	inactive	inactive	inactive			inactive	inactive	inactive		
CCC(C)C=O (configuration not stated)	4.32 µM (active) and inactive	inactive	inactive	inactive			inactive	inactive and 3.47 µM (active)	inactive		
Oc1ccc2ccccc2c1N=Nc1ccccc1	inactive	inactive	inactive				inactive	inactive	inactive		inactive
CCCCCCCCCCCCN	inactive	inactive	inactive	inactive and 20.1 µM (active)			inactive and 24.5 µM (active)	inactive and 43.6 µM (active)	inactive		
CCc1ccc(O)cc1	inactive	inactive	inactive	inactive	inactive	0.519% (inactive) and 6.7% (inactive)	inactive	inactive	inactive		
CCCCOCCO	inactive	inactive	inactive	inactive	inactive	5.31% (inactive) and -0.958% (inactive)	inactive	inactive	inactive		
Nc1nc2ncc(CNc3ccc(C(=O)N[C@@H](CCC(=O)O)C(=O)O)cc3)nc2c(=O)[nH]1	inactive	inactive	inactive	inactive			inactive	inactive	inactive		
CN(C)c1ccc(C(=N)c2ccc(N(C)C)cc2)cc1		inactive		39.6 µM (active) and 24.4 µM (active)				3.05 µM (active) and 2.97 µM (active)	inactive		
O=C(Cl)c1c(Cl)c(Cl)c(C(=O)Cl)c(Cl)c1Cl		inactive	inactive	inactive	inactive	2.78% (inactive) and 1.3% (inactive)	inactive	inactive	inactive		
CCCCOCCOCCOC(=O)CCCCC(=O)OCCOCCOCCCC		inactive	inactive	inactive			inactive	inactive	inactive		
O=C(c1cc(O)c(O)c(O)c1)c1ccc(O)c(O)c1O		inactive		inactive	inactive		inactive	inactive	inactive		inactive
CC(C)NCC(O)COc1cccc2ccccc12 (configuration not stated)		inactive	inactive	inactive			inactive		inactive		
Cc1cc(O)c2c(c1)C(=O)c1cc(O)cc(O)c1C2=O	inactive	inactive		55.4 µM (active) and 80 µM (active)	inactive and 54.5 µM (active)		inactive		inactive		inactive
CC1=C(/C=C/C(C)=C/C=C/C(C)=C/CO)C(C)(C)CCC1		inactive	inactive	inactive	inactive		inactive	inactive	inactive		inactive
CC(C)n1c(/C=C/[C@@H](O)C[C@@H](O)CC(=O)O)c(-c2ccc(F)cc2)c2ccccc21		inactive	inactive	inactive			inactive	inactive	inactive		inactive
O=C(Oc1ccccc1)c1ccc(O)cc1	inactive	inactive	inactive				inactive	inactive	inactive		
C/C=C(C)/C=C/C=C(C)C		inactive	inactive	inactive			inactive	inactive	inactive		inactive
C[C@@H]1O[C@@H](OC[C@H]2O[C@@H](Oc3c(-c4ccc(O)c(O)c4)oc4cc(O)cc(O)c4c3=O)[C@H](O)[C@@H](O)[C@@H]2O)[C@H](O)[C@H](O)[C@H]1O	inactive	inactive		inactive			inactive	inactive	inactive		inactive
CCC(=O)O		inactive	inactive	inactive			inactive	inactive	inactive		inactive
Nc1c(S(=O)(=O)O)cc(Br)c2c1C(=O)c1ccccc1C2=O	inactive	inactive		inactive			inactive	inactive	inactive		

Structure (SMILES)	Potency [1]	Potency [2]	Potency [3]	Potency [4]	Potency [5]	activity change, positive = activation ([6]; at 92.4 µM (top of the series))	Potency [7]	Potency [8]	Potency [9]	activity change, positive = activation ([6]; at 42.5 µM (top of the series))	outcome [10]
NC(=O)/N=N/C(N)=O		inactive	inactive	inactive	inactive		inactive	inactive	inactive		
NCCc1ccc(O)c(O)c1		inactive		inactive			inactive	inactive	inactive		
CC(C)(C)C(=O)C1C(=O)c2ccccc2C1=O	inactive	inactive		88.9 µM (active) and 56.6 µM (active)			inactive	inactive	inactive		
O=Nc1ccc(O)cc1	inactive	inactive		inactive			inactive	inactive	inactive		
Oc1c(Cl)cc(Cl)c(Cl)c1Cl	inactive	inactive		111 µM (active)	53.3 µM (active) and 48.6 µM (active)		inactive		inactive		inactive
O=[N+]([O-])c1cc(N(CCO)CCO)ccc1NCCO		inactive		50.4 µM (active) and 50.5 µM (active)			inactive	inactive	inactive		inactive
CCOC(=O)C1OC1c1ccccc1 (configuration not stated)		inactive	inactive	inactive			inactive		inactive		inactive
O=C(O)c1ccc([N+](=O)[O-])cc1		inactive	inactive	inactive			inactive	inactive	inactive		inactive
O=C1CCCCC1		inactive	inactive	inactive	inactive	-2.85% (inactive) and -5.66% (inactive)	inactive	inactive	inactive		
CS(=O)(=O)c1ccc([C@@H](O)[C@@H](CO)NC(=O)C(Cl)Cl)cc1		inactive	inactive	inactive			inactive	inactive	inactive		
OCC1CCCO1 (configuration not stated)		inactive	inactive	inactive			inactive	inactive	inactive		inactive
CC#C[C@]1(O)CC[C@H]2[C@@H]3CCC4=CC(=O)CCC4=C3[C@@H](c3ccc(N(C)C)cc3)C[C@@]21C	inactive	inactive		inactive	26.6 µM (active)		inactive	49 µM (active)	inactive		inactive
Cc1cc(NS(=O)(=O)c2ccc(N)cc2)no1	inactive	inactive		inactive			inactive	inactive	inactive		
COC(=O)Nc1nc2ccc(Sc3ccccc3)cc2[nH]1	inactive	inactive		inactive			inactive	692 nM (active) and 848 nM (active)	inactive		
O=C(c1ccc(O)cc1)c1ccc(O)cc1O	inactive		inactive				inactive	inactive	inactive		
CCOC(=O)[C@H](CCc1ccccc1)N[C@@H](C)C(=O)N1Cc2ccccc2C[C@H]1C(=O)O		inactive	inactive	inactive	inactive	-6.49% (inactive)	inactive	inactive	inactive	-3.47% (inactive)	
Cn1c([N+](=O)[O-])cnc1COC(N)=O		inactive	inactive	inactive	inactive	6.73% (inactive)	inactive	inactive	inactive	3.23% (inactive)	
CC(=O)[C@@]1(O)CC[C@H]2[C@@H]3CCC4=CC(=O)CC[C@]4(C)[C@H]3CC[C@@]21C	inactive	inactive	inactive	inactive			inactive		inactive		
